TDP1 block = blocks human tyrosyl-DNA phosphodiesterase 1 | Potency, µM (highest dose often 130 µM), hits mostly inhibitors | 350,000 compounds, 0.28% hits | recombinant TDP1, AlphaScreen DNA substrate cleavage | AID 485290; note: nearly all actives have a fitted effect of over 40% in size
Target sequence (Q9NUW8 whole entry, looked up): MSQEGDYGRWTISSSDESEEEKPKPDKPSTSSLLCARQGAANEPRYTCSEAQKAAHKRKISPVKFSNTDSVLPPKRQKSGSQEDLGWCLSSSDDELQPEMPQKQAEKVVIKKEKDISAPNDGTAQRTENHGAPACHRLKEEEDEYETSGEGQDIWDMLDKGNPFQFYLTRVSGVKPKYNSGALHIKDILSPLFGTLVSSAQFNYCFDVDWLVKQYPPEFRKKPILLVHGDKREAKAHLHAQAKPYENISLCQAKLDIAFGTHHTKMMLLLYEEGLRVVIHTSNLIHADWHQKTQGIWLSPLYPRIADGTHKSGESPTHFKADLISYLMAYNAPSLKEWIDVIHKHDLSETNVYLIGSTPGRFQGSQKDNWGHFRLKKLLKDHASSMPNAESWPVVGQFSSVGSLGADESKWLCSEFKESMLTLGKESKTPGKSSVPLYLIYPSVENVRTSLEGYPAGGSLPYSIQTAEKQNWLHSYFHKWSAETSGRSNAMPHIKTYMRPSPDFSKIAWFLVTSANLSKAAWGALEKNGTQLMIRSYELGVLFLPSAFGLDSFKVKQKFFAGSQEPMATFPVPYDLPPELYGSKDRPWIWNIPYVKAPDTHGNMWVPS
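Compounds were preincubated with Tdp1 (1 nM final) for 15 min at room temperature before substrate (15 nM final) started a 5 min reaction; beads (10 ug/ml final) were then added for 10 min before AlphaScreen detection.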
IL-1B inflam inh = blocks inflammasome-driven IL-1 beta release. 360,000 compounds, 4.7% hits. THP-1 LPS/ATP IL-1B secretion, AlphaLISA, 16 h; hits give low values. activity change, % at 57.5 µM; in the data active = activity change below about -50%; inconclusive = mostly about -30% to -49%
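THP-1 cells pretreated 1 hr with compounds (up to 57.5 uM final), then stimulated with LPS (250 ng/mL final) plus ATP (1.25 mM final); secreted IL-1B measured by AlphaLISA after 16 hr, decreased signal indicating inhibition.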
DT40 TDP1 no CPT = qHTS for Inhibitors of human tyrosyl-DNA phosphodiesterase 1 (TDP1): qHTS in cells in absence of CPT. DT40 Tdp1-/- hTDP1 cells, no CPT, ATP luminescence, 48 h. Potency, µM (series often up to 46.2 µM), actives largely listed as inhibitors. 420,000 compounds, 15% hits. AID 686978, 2013; note: nearly all actives have a fitted effect of over 55% in size
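Growth of hTDP1-complemented DT40 Tdp1-knockout cells is measured by ATP luminescence after at least 48 hr compound exposure at 37 °C, with DMSO substituting for the 20 nM CPT used in the parallel screen.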
TGFb SMAD3 inh = TGF-b pathway inhibition. Potency, µM (highest dose often 46.1 µM), actives largely listed as inhibitors. HepG2 CAGA-GFP TGF-b/SMAD3 reporter, GFP fluorescence, 18 h; TGF-beta stimulated, 500 pg/mL final. AID 588855. 410,000 compounds, 1.2% hits; note: nearly all actives have a fitted effect of over 65% in size
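Cell-based qHTS in HEPG2 carrying a CAGA-GFP Smad reporter; compounds added before 500 pg/mL final TGF-beta, 18 h incubation at 37 degrees C, GFP fluorescence quantified per cell by imaging cytometry.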
DT40 TDP1 CPT = growth inhibition of DT40 Tdp1-/-;hTDP1 cells with camptothecin (screen for TDP1 inhibitors); chicken DT40 Tdp1-/-;hTDP1 cells + 20 nM CPT, ATP luminescence, 48 h; Potency, µM (highest dose often 46.2 µM), hits mostly inhibitors; 420,000 compounds, 12% hits; AID 686979; note: nearly all actives have a fitted effect of over 55% in size
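Chicken DT40 Tdp1-/- cells complemented with human TDP1, 400 cells/well, exposed to compounds plus 20 nM camptothecin for at least 48 h at 37 C; viability read as ATP content by CellTiter-Glo luminescence.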
HepG2 viability = kills HepG2 cells in TGF-b inhibitor counter-screen. Potency, µM (titrated, usually from 46.1 µM), most hits filed as cytotoxic. HepG2 CAGA-GFP viability, ATP luminescence, 18 h. AID 588856. 410,000 compounds, 0.76% hits
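HepG2 CAGA-GFP cells (1000/well, DMEM with 1% FBS) received compound, then TGF-beta at 500 pg/mL final, and were incubated 18 hours at 37 degrees C. Viability was read by CellTiter-Glo luminescence. Media-only wells were set as complete cell-killing and DMSO as no toxicity.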
Hits are given with their value; . = inactive; ? = inconclusive; / = not tested or not shown. An excerpt weighted towards active compounds, which were near 18% of everything screened. Unless noted, calls come from the whole dose curve; as a rule, active = well fitted curve in the direction sought with a large enough effect; inconclusive = small, poorly fitted or top-dose-only effect, or another doubt; inactive = no such curve, though single readings can be large; an effect the other way counts as inactive or inconclusive.

SMILES | TDP1 block | IL-1B inflam inh | DT40 TDP1 no CPT | TGFb SMAD3 inh | DT40 TDP1 CPT | HepG2 viability
c1ccc(Cc2nc(-c3ccccn3)no2)cc1 | . | . | . | . | . | .
COc1cc(CNCCCN2CCOCC2)cc(Br)c1OCc1ccc(Cl)cc1 | . | . | 3.7µM | ? | 3.7µM | .
Cc1cc(C)cc(NC(=O)CCS(=O)(=O)c2ccc3nc(C)sc3c2)c1 | . | / | . | . | . | .
O=C(Nc1ccc(N2CCN(c3ccc(F)cc3)CC2)c(C(=O)O)c1)c1ccccc1F | . | / | . | . | . | .
O=C(NCc1ccccc1)c1cc(C2CCCCN2S(=O)(=O)c2cccc3cccnc23)on1 (configuration not stated) | / | . | . | . | . | .
O=C(C[n+]1cc(-c2ccccc2)n2c1CCC2)c1cccs1 | . | . | . | . | . | .
Cc1cn(C2CCCCC2)c(=O)n(-c2ccccc2)c1=O | / | . | . | . | . | .
CCN1CCN(c2nc(N)c([N+](=O)[O-])c(Nc3ccc(C)cc3)n2)CC1 | . | -61.5 | ? | ? | ? | .
Cc1cccc(CSc2cccc3cccnc23)c1 | . | -110 | 3.7µM | ? | 4.1µM | .
S=C(Nc1ccccc1Cl)N(Cc1ccccc1)Cc1ccccn1 | . | -51.6 | ? | . | ? | .
CCC(C)c1ccccc1NC(=S)NC(=O)c1ccco1 (configuration not stated) | . | . | 13µM | . | 23µM | .
COc1ccc(C(C(=O)NC2CCCC2)N(C(=O)c2snc(-c3ccc(F)cc3)c2N)c2ccccc2)cc1 (configuration not stated) | . | . | 20.6µM | . | 14.6µM | .
O=C(C1CCC(CNc2nc(=S)[nH]c3ccccc23)CC1)N1CCN(c2ccc(F)cc2)CC1 (configuration not stated) | . | -72.0 | 4.61µM | . | 2.59µM | .
Cc1ccc(C)c(N(C(=O)Cn2nnc(-c3cccs3)n2)C(C(=O)NC2CC2)c2ccc(C)o2)c1 (configuration not stated) | . | . | 11µM | . | ? | .
COc1ccc(Nc2nc(N3CCOCC3)nc(N3CCOCC3)n2)cc1Cl | . | -58 | 21µM | . | ? | .
Cc1ccc(-c2nc3ccc(Br)cn3c2CC(C)(C)C)cc1 | / | . | 12µM | . | ? | .
C=Cc1ccc(C=C)cc1 | . | / | / | / | / | /
NC(=O)c1c(NC(=O)CN2CCN(S(=O)(=O)c3ccccc3)CC2)sc2c1CCC2 | / | -51 | 18µM | ? | 13µM | .
Fc1cccc(Cc2c(C3CCCCC3)nc3ccc(Br)cn23)c1 | / | . | ? | ? | ? | .
O=C(CCN1CCN(Cc2ccccc2)CC1)Nc1ccc(OCc2ccccc2)cc1 | . | . | 15µM | . | ? | .
CCc1ccc(CN2CCc3nc(Nc4ccccc4)ncc3C2)cc1 | . | / | ? | ? | ? | .
c1ccc(-c2noc(-c3cccc4ccccc34)n2)nc1 | . | . | . | . | . | .
CCCCC(=O)N(C)c1c(C)nc2ccc(C(=O)NCc3ccccc3OC)cn12 | / | . | . | . | . | .
COc1nc(-c2cccc([N+](=O)[O-])c2)nc2ccccc12 | . | . | . | . | . | .
Cc1ccc(C)c(NC(=O)CCC(=O)NNS(=O)(=O)c2ccc(Cl)cc2)c1 | . | . | . | . | . | .
SMILES | TDP1 block | IL-1B inflam inh | DT40 TDP1 no CPT | TGFb SMAD3 inh | DT40 TDP1 CPT | HepG2 viability
CC(C)(C)NCC(O)c1ccc(O)c(CO)n1 (configuration not stated) | / | / | . | / | . | /
CC(C)(C)c1ccc(CC(=O)N2CCC2(C)C(=O)Nc2cccc3c2CCCC3)cc1 (configuration not stated) | / | . | ? | ? | ? | .
O=C1C2C3c4ccccc4C(c4ccccc43)C2C(=O)N1c1ccncc1 (configuration not stated) | . | . | 16µM | . | 21µM | .
CC(=O)c1c(C)oc2ccc(NS(=O)(=O)c3ccc(C(C)C)cc3)cc12 | / | / | 5.8µM | . | 5.8µM | .
COc1cc(OC)c(NC(=O)c2cc(C)nc3c2c(C)nn3-c2ccc(C)cc2)cc1Cl | . | / | . | . | . | .
Cc1cc2cc(CNC(=O)Cc3cccs3)ccc2n1C | / | . | ? | . | 8.2µM | .
COc1cc(-c2nc3c(c(C)nn3-c3ccccc3)c3cc(OC)c(OC)cc23)ccc1O | . | ? | 21µM | . | ? | .
CCN1C(=O)c2cccc3c(S(=O)(=O)Nc4ccccc4OC)ccc1c23 | . | . | 15µM | . | 12µM | .
CCc1nc2c(c(=O)c3ccccc3n2C)c(=O)n1-c1ccc(F)cc1 | . | . | ? | . | . | .
COc1ccc(-c2nnc(SCC(=O)N(Cc3ccccc3)C(C)(C)C)o2)cc1OC | . | ? | 13µM | ? | 23.1µM | .
O=C(CCS(=O)(=O)c1ccc(Cl)cc1)Nc1nnc(-c2cccs2)o1 | . | . | 16µM | ? | 16µM | .
CCCNC(=O)C1CCC(Cn2c(=O)c3sccc3n(Cc3ccccc3C)c2=O)CC1 (configuration not stated) | . | / | . | . | . | .
Cc1ccc([N+](=O)[O-])c(N)c1 | . | / | / | / | / | /
CC(CNC(=O)Cn1ncc2c3ccccc3n(Cc3cccc(Cl)c3)c2c1=O)c1ccccc1 (configuration not stated) | . | / | ? | . | 18µM | .
O=C(/C=C/c1ccccc1)N1CCN(Cc2cc(=O)n3nc(-c4ccccc4Cl)sc3n2)CC1 | . | / | ? | ? | ? | .
CNC(=O)COC(=O)C1CCN(S(=O)(=O)c2ccc3c(c2)OCCO3)CC1 | . | . | . | . | . | .
O=C1NCCCCC1NS(=O)(=O)c1ccc(F)c(F)c1 (configuration not stated) | . | . | . | . | . | .
Cn1c(NN)nc2sc3c(c2c1=O)CC(C)(C)OC3 | . | . | ? | ? | ? | .
COc1ccc(OC)c(S(=O)(=O)Nc2ccc(O)c3ccccc23)c1 | . | . | 3.3µM | ? | 2.1µM | .

Bioassay records: PubChem BioAssay, National Center for Advancing Translational Sciences (NCATS)
